# Test results as given in PubChem BioAssay (Tox21).
# Where “and” joins values, the source holds several entries; their conditions need not be identical. Identical values can stand only once. Unmarked numbers belong to inactive results. Records with an inconclusive call do not appear. A call without a number means that no potency is given here. Calls of active or inactive are those of the source. Calls follow the shape of the dose curve; as a rule, active = well fitted curve in the direction sought with a large enough effect in the repeat runs; inconclusive = weak or mixed curves; inactive = no such curve, though single readings can be large; an effect the other way counts as inactive or inconclusive.
# What was measured:
# [1] = Human pregnane X receptor (PXR) small molecule agonists, qHTS cell viability counter screen (AID 1346977); also: nearly all actives have a fitted effect of over 50% in size; also: potency is read from the fitted curve at half-maximal effect
# Summary of the method: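 PXR-Luc HepG2, 2,000 cells/well, 5% charcoal-stripped FBS; 5hr settle; cpd 24hr, 37C/5% CO2; CellTiter-Fluor at 23hr, read 1hr later (fluorescence).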
# [2] = Caspase-3/7 induction in HepG2 cells by small molecules, qHTS assay (AID 1346978); also: nearly all actives have a fitted effect of over 15% in size
# Summary of the method: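 Caspase-3/7 induction was measured by Caspase-Glo 3/7 luminescence (30 min, room temperature) after a 17 hr compound exposure of wild-type HepG2 cells seeded at 2,000 per well and pre-incubated 5 hr.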
# [3] = Caspase-3/7 induction in CHO-K1 cells by small molecules, qHTS cell viability counter screen (AID 1346979); also: nearly all actives have a fitted effect of over 35% in size; also: potency is read from the fitted curve at half-maximal effect
# Summary of the method: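 Cells (CHO-K1, wild type) are plated at 1,500 per well and incubated 5hr. Test compounds in DMSO are then pinned in, followed by 16hr at 37C and 5% CO2. Viability is read by CellTiter-Fluor fluorescence after 1hr.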
# [4] = Caspase-3/7 induction in HepG2 cells by small molecules, qHTS cell viability counter screen (AID 1346981); also: series mostly up to about 92 µM; nearly all actives have a fitted effect of over 30% in size
# Summary of the method: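 Wild-type HepG2 cells, 2,000/well, settled 5 hr at 37 C, 5% CO2 before compound addition. Viability read by CellTiter-Fluor fluorescence, reagent added after 16 hr compound exposure, then 1 hr at 37C, in the same wells as the caspase read.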
# [5] = target: Nuclear receptor subfamily 1 group I member 2 (Homo sapiens) (UniProt O75469); test: Human pregnane X receptor (PXR) small molecule agonists, qHTS assay (AID 1346982); also: nearly all actives have a fitted effect of over 35% in size; also: potency is read from the fitted curve at half-maximal effect
# Nuclear receptor subfamily 1 group I member 2 (Homo sapiens), sequence (O75469 whole entry, looked up): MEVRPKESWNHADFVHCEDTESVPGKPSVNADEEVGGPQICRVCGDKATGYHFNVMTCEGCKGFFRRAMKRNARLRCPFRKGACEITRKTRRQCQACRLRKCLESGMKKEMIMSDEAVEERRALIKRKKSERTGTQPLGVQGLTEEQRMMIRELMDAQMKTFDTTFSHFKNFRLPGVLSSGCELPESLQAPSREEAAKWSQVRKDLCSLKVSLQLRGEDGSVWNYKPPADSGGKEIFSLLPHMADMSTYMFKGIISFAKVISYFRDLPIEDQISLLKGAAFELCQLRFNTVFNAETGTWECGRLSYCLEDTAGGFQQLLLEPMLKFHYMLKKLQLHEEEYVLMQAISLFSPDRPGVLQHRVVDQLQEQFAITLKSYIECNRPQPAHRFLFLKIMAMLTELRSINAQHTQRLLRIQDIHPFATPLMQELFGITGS
# Summary of the method: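 PXR-Luc HepG2 reporter cells (CYP3A4-driven luciferase) in 5% charcoal-stripped FBS medium, plated 5 h before compound addition, then treated 24 h at 37C. Luciferase read by ONE-Glo luminescence after 30 min at room temperature.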
# [6] = target: Cytochrome P450 2D6 (Homo sapiens) (UniProt P10635); test: Cytochrome P450 Family 2 Subfamily D Member 6 (CYP2D6) small molecule antagonists: luciferase reporter qHTS assay (AID 1671196); also: nearly all actives have a fitted effect of over 50% in size; also: potency is read from the fitted curve at half-maximal effect
# Cytochrome P450 2D6 (Homo sapiens), sequence (P10635 whole entry, looked up): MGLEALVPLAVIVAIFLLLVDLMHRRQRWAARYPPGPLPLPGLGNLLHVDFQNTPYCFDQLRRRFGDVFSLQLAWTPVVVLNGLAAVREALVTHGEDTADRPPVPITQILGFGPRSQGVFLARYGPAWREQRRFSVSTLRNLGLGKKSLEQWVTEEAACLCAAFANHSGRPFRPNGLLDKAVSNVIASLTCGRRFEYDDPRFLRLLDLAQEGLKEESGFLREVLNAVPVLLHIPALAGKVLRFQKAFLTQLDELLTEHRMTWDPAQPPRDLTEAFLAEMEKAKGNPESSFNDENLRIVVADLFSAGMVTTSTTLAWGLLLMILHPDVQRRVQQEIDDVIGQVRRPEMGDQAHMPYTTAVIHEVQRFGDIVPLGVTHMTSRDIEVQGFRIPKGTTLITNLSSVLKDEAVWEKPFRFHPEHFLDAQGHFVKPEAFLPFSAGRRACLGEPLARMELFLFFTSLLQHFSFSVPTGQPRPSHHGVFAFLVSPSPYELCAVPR
# Summary of the method: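 Cell-free P450-Glo system: CYP2D6 with proluciferin substrate was pre-incubated with compound for 10 min, then reacted with NADPH regeneration for 1 h at room temperature. Luciferin product was detected after 20 min, and data were reported as relative luminescence units.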
# [7] = target: Nuclear receptor subfamily 1 group I member 2 (Rattus norvegicus) (UniProt Q9R1A7); test: Rat pregnane X receptor (rPXR) activation by small molecules, qHTS assay (AID 1346983); settings: rPXR luciferase reporter cells, One-Glo luminescence, 24 h; max activation: stronger effect = higher value; also: nearly all actives have a fitted effect of over 20% in size
# Nuclear receptor subfamily 1 group I member 2 (Rattus norvegicus), sequence (Q9R1A7 whole entry, looked up): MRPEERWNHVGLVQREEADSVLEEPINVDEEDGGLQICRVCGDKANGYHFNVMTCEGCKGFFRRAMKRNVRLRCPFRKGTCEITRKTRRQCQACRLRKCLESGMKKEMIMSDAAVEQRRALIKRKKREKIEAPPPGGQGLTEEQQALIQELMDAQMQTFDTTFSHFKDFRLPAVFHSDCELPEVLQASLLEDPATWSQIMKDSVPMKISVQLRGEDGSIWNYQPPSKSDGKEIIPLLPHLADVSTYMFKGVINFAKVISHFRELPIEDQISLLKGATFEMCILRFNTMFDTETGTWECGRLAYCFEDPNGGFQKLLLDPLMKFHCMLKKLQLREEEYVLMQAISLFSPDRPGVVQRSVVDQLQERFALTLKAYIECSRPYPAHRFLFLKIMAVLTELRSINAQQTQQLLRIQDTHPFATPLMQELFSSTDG
# Summary of the method: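 Luminescent readout (One-Glo luciferase, 30 min room temperature) followed 24 hr compound treatment at 37 C of rPXR cells plated 2,000 per well and preincubated 5hr; qHTS format with compounds delivered in DMSO.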
# [8] = target: Nuclear receptor subfamily 1 group I member 2 (Homo sapiens) (UniProt O75469); test: CYP3A4 induction through human pregnane X receptor (PXR) by small molecules, qHTS assay (AID 1346984); also: nearly all actives have a fitted effect of over 40% in size; also: potency is read from the fitted curve at half-maximal effect
# Summary of the method: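 DPX-2 HepG2 cells carrying a PXR response element and CYP3A4-promoter luciferase construct, treated with compounds 24 hr at 37C. Then P450-Glo CYP3A4 Luciferin-IPA substrate (3uM final) for 3 hr at 37C, One-Glo added, luminescence read.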
# [9] = Caspase-3/7 induction in CHO-K1 cells by small molecules, qHTS assay (AID 1346980); also: nearly all actives have a fitted effect of over 15% in size
# Summary of the method: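 Luminescent Caspase-Glo 3/7 read (30min, room temperature) quantified apoptosis induction. Cells were wild-type CHO-K1, treated with compound for 17hr at 37 C and 5% CO2.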
# [10] = target: Nuclear receptor subfamily 1 group I member 2 (Homo sapiens) (UniProt O75469); test: Human pregnane X receptor (PXR) activation by small molecules, qHTS assay (AID 1346985); also: nearly all actives have a fitted effect of over 40% in size
# Summary of the method: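 DPX-2 cells (HepG2 co-transfected with a PXR response element and a CYP3A4-promoter luciferase construct) were seeded at 2,000 per well, rested 5 hr at 37C, then exposed to DMSO-dissolved compounds for 24 hr. Activation was read as luciferase luminescence.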
SMILES,Potency [1],Potency [2],Potency [3],Potency [4],Potency [5],Potency [6],max activation [7],Potency [8],outcome [9],Potency [10]
CCN(O)CC,30 µM (active),inactive,26.7 µM (active),inactive,59.8 µM (active),inactive,–,–,–,–
CCOC(=O)[C@H](CCc1ccccc1)N[C@@H](C)C(=O)N1Cc2cc(OC)c(OC)cc2C[C@H]1C(=O)O,inactive,inactive,inactive,inactive,–,inactive,-0.0593%,inactive,–,–
CCCCC(CC)COC(=O)COc1cc(Cl)c(Cl)cc1Cl (stereo unspecified),inactive,inactive,–,inactive,inactive,–,–,–,inactive,–
CCN(CC)CC1CCCCN1CC(=O)N1c2ccccc2C(=O)Nc2cccnc21 (stereo unspecified),inactive,inactive,–,inactive,inactive,inactive,-0.899%,inactive,inactive,inactive
O=c1[nH]c(=O)n([C@H]2C[C@H](O)[C@@H](CO)O2)cc1C(F)(F)F,inactive,inactive,–,inactive,inactive,inactive,3.55%,–,inactive,inactive
O=C1CCC(C2CCCCC2)CC1,inactive,inactive,inactive,inactive,–,inactive,–,–,–,–
CCN1CC(CCN2CCOCC2)C(c2ccccc2)(c2ccccc2)C1=O (stereo unspecified),inactive,inactive,–,inactive,inactive,1.23 µM (active),9.94%,inactive,inactive,–
CN(CC1(C)CCCO1)S(=O)(=O)c1ccc(Cl)c(S(N)(=O)=O)c1 (stereo unspecified),inactive,inactive,–,inactive,10.6 µM (active),inactive,–,–,inactive,–
Cc1ccc(C)c(N)c1,inactive,inactive,–,inactive,inactive,20 µM (active),–,–,inactive,–
C=Cc1ccccc1,inactive,inactive,inactive,inactive,inactive,inactive,–,–,–,–
FC(F)(F)C(F)(F)C(F)(F)C(F)(F)C(F)(F)C(F)(F)C(F)(F)C(F)(F)Br,inactive,inactive,inactive,–,inactive,inactive,-2.79%,inactive,–,–
NS(=O)(=O)c1cc(-c2nn[nH]n2)c(NCc2cccs2)cc1Cl,inactive,inactive,–,inactive,13.3 µM (active),inactive,–,inactive,inactive,inactive
CCOc1ccccc1N,inactive,inactive,inactive,inactive,inactive,3.53 µM (active),–,–,–,–
O=C(CC(=O)C(F)(F)F)c1ccccc1,inactive,inactive,–,inactive,55.3 µM (active),–,–,–,inactive,–
NC1=NCC2c3ccccc3Cc3ccccc3N12 (stereo unspecified),inactive,inactive,inactive,inactive,–,–,0.173%,–,–,–
O=c1[nH]cnc2c1ncn2[C@@H]1O[C@H](CO)[C@@H](O)[C@H]1O,inactive,inactive,1.06 µM (active),inactive,inactive,inactive,-2.07%,inactive,–,inactive
CN(C)CCOc1ccccc1Cc1ccccc1,inactive,inactive,inactive,inactive,inactive,inactive,–,–,–,–
COc1cc(C)ccc1C(C)C,inactive,inactive,–,inactive,inactive,inactive,–,–,inactive,–
O=C1C=CC(=O)O1,inactive,inactive,inactive,inactive,–,–,–,–,–,–
CCC(=O)Nc1ccc(O)cc1,inactive,inactive,inactive,inactive,–,inactive,-1.74%,inactive,–,–
FC(F)(F)c1ccccc1,inactive,inactive,inactive,inactive,inactive,inactive,–,–,–,–
CC(C)NC[C@@H](O)COc1cccc2ccccc12,inactive,inactive,–,inactive,–,–,–,–,inactive,–
CCOC(=O)c1ccccc1O,inactive,inactive,inactive,inactive,inactive,inactive,-7.66%,inactive,–,–
CC(C)=CCC[C@](C)(O)[C@@H]1CC=C(C)CC1,inactive,inactive,–,inactive,inactive,–,–,–,inactive,–
COC(=O)C(C)O (stereo unspecified),inactive,inactive,inactive,inactive,inactive,inactive,–,–,–,–
CC(C)C1=CC2=CC[C@@H]3[C@](C)(CCC[C@@]3(C)C(=O)O)[C@H]2CC1,inactive,inactive,–,inactive,27.3 µM (active),inactive,-2.9%,inactive,inactive,inactive

SMILES,Potency [1],Potency [2],Potency [3],Potency [4],Potency [5],Potency [6],max activation [7],Potency [8],outcome [9],Potency [10]
O=C1CCCc2ccccc21,inactive,inactive,inactive,inactive,–,–,–,–,–,–
CO[Si](C)(C)OC,inactive,inactive,–,inactive,inactive,–,–,–,inactive,–
Cc1cc(NS(=O)(=O)c2ccc(N)cc2)nc(C)n1,inactive,inactive,–,inactive,inactive,inactive,1.05%,inactive,inactive,inactive
CCCS(=O)c1ccc2nc(NC(=O)OC)[nH]c2c1 (stereo unspecified),inactive,inactive,–,–,–,–,–,–,inactive,–
CC(C)(C)c1ccc(OC(=O)c2ccccc2O)cc1,inactive,inactive,inactive,–,–,inactive,–,–,–,–
Oc1ccccc1C=NCc1ccccc1,inactive,inactive,–,inactive,inactive,–,-0.218%,14.1 µM (active),inactive,–
CCOC(=O)C(Br)c1ccccc1 (stereo unspecified),inactive,inactive,inactive,inactive,inactive,inactive,–,–,–,–
COc1ccc(S(=O)(=O)Nc2nnc(CC(C)C)s2)cc1,inactive,inactive,inactive,inactive,inactive,inactive,-1.31% and -1.74%,inactive,–,–
CCCCCCCCCCCCOCCOS(=O)(=O)O,inactive,inactive,–,inactive,–,–,–,–,–,–
OCCN1CCN(CCO)CC1,inactive,inactive,–,–,–,inactive,–,–,inactive,–
CCNCCO,inactive,inactive,–,inactive,inactive,inactive,–,–,–,–
CC(C)O,inactive,inactive,–,inactive,–,inactive,-2.1%,inactive,inactive,inactive
CC1=C(CC(=O)O)c2cc(F)ccc2/C1=C\c1ccc(S(C)(=O)=O)cc1,inactive,inactive,–,inactive,inactive,–,–,–,–,–
Clc1cccc(-c2cc(Cl)cc(Cl)c2)c1,inactive,inactive,–,inactive,59 µM (active),inactive,–,–,–,–
CS(=O)(=O)c1ccc([C@@H](O)[C@@H](CF)NC(=O)C(Cl)Cl)cc1,inactive,inactive,–,inactive,–,inactive,-1.93%,inactive,inactive,inactive
CN1CCN(N)CC1,inactive,inactive,–,inactive,inactive,inactive,–,–,inactive,–
CCOc1ccc2nc(N)sc2c1,inactive,inactive,–,–,17.1 µM (active),39.6 µM (active),–,–,inactive,–
ClC(Cl)Cl,inactive,inactive,–,inactive,–,–,0.159%,–,inactive,–
Cc1ncc(CO)c(CN)c1O,inactive,inactive,–,inactive,–,inactive,-1.2%,inactive,inactive,–
OCc1ccccc1O,inactive,inactive,–,–,inactive,inactive,11.7%,inactive,inactive,–
FC(F)(F)C(Cl)(Cl)Cl,inactive,inactive,–,inactive,inactive,inactive,–,–,inactive,–
Cc1ccccc1C(=O)Nc1ccc(C(=O)N2CCCC(O)c3cc(Cl)ccc32)c(C)c1 (stereo unspecified),inactive,inactive,–,inactive,inactive,–,–,–,–,–
Cc1cc2nc(N)sc2cc1C,inactive,inactive,–,inactive,27.6 µM (active),32 µM (active),–,–,inactive,–
CCOc1ccc(NC(N)=O)cc1,inactive,inactive,–,inactive,inactive,inactive,–,–,inactive,–
CC(C)S,inactive,inactive,–,inactive,inactive,–,–,–,–,–
